Experimental findings from PubChem BioAssay (EPA / NIEHS) are described below.

Several values for one entry are separate records, joined by “and”; a condition that tells them apart may be missing. Identical values can stand only once. Activity calls are given as the source filed them. The calls were made as follows: active = hit-call score of the fitted dose curve at least 0.9, where 1 is the maximum; inactive = score below 0.9.

Test [1] is described as follows: ATG_CRE_CIS: Attagene CIS-FACTORIAL HepG2 Assay for human cAMP Responsive Element (CRE) binding protein 3 (AID 2282926). As to conditions: HepG2 CRE cis-reporter, Attagene multiplexed mRNA; actives raise or lower the signal. In short, it runs like this:
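Liver-derived HepG2, transfected with a CRE-containing reporter panel, exposed 24 h; transcript levels sized and quantified by capillary electrophoresis of labelled amplicons; signal changes either way referenced to vehicle.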

Test [2] addresses CCAAT/enhancer-binding protein beta (Homo sapiens) (UniProt P17676). Briefly: ATG_C_EBP_CIS: Attagene CIS-FACTORIAL HepG2 Assay for human CCAAT/Enhancer Binding Protein (C/EBP) beta (AID 2282927). As to conditions: HepG2 Attagene cis-factorial transcription factor reporter; actives raise or lower the signal. The essentials: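 Endogenous transcription factor activity in human liver HepG2 cells is inferred from induction of a CEBPB-linked reporter mRNA. Exposure lasts 24 h; activity is fitted in both directions relative to DMSO.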

Test [3] in a line: ATG_CMV_CIS: Attagene CIS-FACTORIAL HepG2 Assay for human CMV (Internal Marker) (AID 2282928).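 Also: endpoint acts as a background internal control marker rather than a target.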 The conditions noted are these: HepG2 CMV promoter reporter, transcription factor profiling; actives raise or lower the signal. The essentials: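 Bidirectional fits against DMSO are applied to reporter mRNA, read by RT-PCR with capillary electrophoresis, from HepG2 cells exposed 24 h. The endpoint serves as an internal CMV background marker within the cis-factorial reporter panel.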

A short description of test [4]: ATG_DR4_LXR_CIS: Attagene CIS-FACTORIAL HepG2 Assay for human Liver X Receptor (LXR), DR4 submotif (AID 2282929). As to conditions: HepG2 Attagene DR4 cis-reporter, mRNA transcription; AC50: actives raise or lower the signal unless noted; outcome: actives raise or lower the signal unless noted. In short, it runs like this:
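After transient transfection with multiplexed cis-promoter reporter units, HepG2 cells received test chemicals for 24 h. Reporter mRNA induction, detected by fluorescence after RT-PCR and capillary electrophoresis, was scored relative to DMSO.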

The target in test [5] is Aryl hydrocarbon receptor (Homo sapiens) (UniProt P35869). As to the kind of experiment: ATG_Ahr_CIS: Attagene CIS-FACTORIAL HepG2 Assay for human Aryl Hydrocarbon Receptor (Ahr) (AID 2282930). As to conditions: HepG2 AhR cis-factorial reporter transcription; actives raise or lower the signal. The essentials: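 Transient MRTU transfection of HepG2 → 24 h compound exposure → total RNA, oligo(dT) RT → PCR, 6-FAM extension, HpaI cut → CE fluorescence. DMSO = baseline; bidirectional curve fit.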

Test [6] is described as follows: ATG_AP_1_CIS: Attagene CIS-FACTORIAL HepG2 Assay for human Activator Protein 1 (AP-1) (AID 2282931). The conditions noted are these: HepG2 Attagene cis-factorial AP-1 reporter mRNA; actives raise or lower the signal. In short, it runs like this: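 After 24 h incubation with test chemical, RNA from transfected HepG2 cells was reverse-transcribed, amplified, fluorescently labelled and digested before capillary electrophoresis. Reporters were driven by cis-regulatory promoters; activity fitted bidirectionally versus DMSO.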

Test [7] in a line: ATG_BRE_CIS: Attagene CIS-FACTORIAL HepG2 Assay for human Bone Morphogenetic Protein (BMP) Response Element (BRE) (AID 2282933). As to conditions: HepG2 BMP response element reporter, Attagene transcription factor profiling; actives raise or lower the signal. In short, it runs like this:
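Transient MRTU transfection of human HepG2 liver cells; 24 h compound treatment; total RNA isolated, reverse-transcribed, PCR-amplified, 6-FAM labelled, HpaI-cut, capillary electrophoresis. DMSO = negative control/baseline, bidirectional fit.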

Test [8] has as its target Retinoic acid receptor alpha (Homo sapiens) (UniProt P10276). Briefly: ATG_DR5_RAR_CIS: Attagene CIS-FACTORIAL HepG2 Assay for human Retinoic Acid Receptor Alpha (RARE), DR5 submotif (AID 2282934).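 As to AC50: reporter responds to endogenous RAR alpha beta and gamma in HepG2 not RARA alone.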 As to conditions: HepG2 Attagene cis-factorial RARE DR5 reporter, mRNA; actives raise or lower the signal. The essentials: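 Transient MRTU transfection of HepG2; 24 h compound treatment; TriZol RNA, oligo(dT) RT, PCR, FAM labelling, capillary electrophoresis. Bidirectional fit vs DMSO. Endogenous TF activity at DR5 RARE.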

The target of test [9] is Transcription factor E2F1 (Homo sapiens) (UniProt Q01094). Briefly: ATG_E2F_CIS: Attagene CIS-FACTORIAL HepG2 Assay for human E2F Transcription Factor 1 (AID 2282935). As to conditions: HepG2 Attagene cis-reporter, E2F reporter RNA transcripts; actives raise or lower the signal. The essentials: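 Gain or loss of reporter transcript, fitted against DMSO, reflects E2F1-driven transcription. Transiently transfected HepG2 dosed 24 h before RNA isolation. Quantified by fluorescent RT-PCR products separated by capillary electrophoresis.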

The nature of test [10]: ATG_AP_2_CIS: Attagene CIS-FACTORIAL HepG2 Assay for human Activator Protein 2 (AP-2) (AID 2282932). The conditions noted are these: HepG2 AP-2 cis-reporter, Attagene transcription factor profiling; AC50: actives raise or lower the signal unless noted; outcome: actives raise or lower the signal unless noted. The essentials: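 Endogenous transcription factor activity is reported through transfected multiplex reporter constructs in HepG2, after 24 h of compound exposure. Transcripts were quantified by RT-PCR and capillary electrophoresis of fluorescent fragments. Bidirectional fit against DMSO.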

Retinoic acid receptor alpha (Homo sapiens), sequence (P10276 whole entry, looked up): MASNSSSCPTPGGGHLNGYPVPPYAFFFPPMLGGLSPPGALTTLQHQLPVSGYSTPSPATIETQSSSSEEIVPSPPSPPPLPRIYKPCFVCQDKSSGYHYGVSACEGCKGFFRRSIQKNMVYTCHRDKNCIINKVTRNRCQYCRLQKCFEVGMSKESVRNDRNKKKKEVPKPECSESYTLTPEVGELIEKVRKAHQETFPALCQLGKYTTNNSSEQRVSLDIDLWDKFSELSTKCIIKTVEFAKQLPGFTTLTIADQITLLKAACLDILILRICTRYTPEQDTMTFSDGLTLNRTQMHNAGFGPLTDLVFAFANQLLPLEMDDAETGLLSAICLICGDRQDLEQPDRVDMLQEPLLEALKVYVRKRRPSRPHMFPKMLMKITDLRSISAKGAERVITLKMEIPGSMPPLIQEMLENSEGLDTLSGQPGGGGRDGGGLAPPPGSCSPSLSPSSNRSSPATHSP
CCAAT/enhancer-binding protein beta (Homo sapiens), sequence (P17676 whole entry, looked up): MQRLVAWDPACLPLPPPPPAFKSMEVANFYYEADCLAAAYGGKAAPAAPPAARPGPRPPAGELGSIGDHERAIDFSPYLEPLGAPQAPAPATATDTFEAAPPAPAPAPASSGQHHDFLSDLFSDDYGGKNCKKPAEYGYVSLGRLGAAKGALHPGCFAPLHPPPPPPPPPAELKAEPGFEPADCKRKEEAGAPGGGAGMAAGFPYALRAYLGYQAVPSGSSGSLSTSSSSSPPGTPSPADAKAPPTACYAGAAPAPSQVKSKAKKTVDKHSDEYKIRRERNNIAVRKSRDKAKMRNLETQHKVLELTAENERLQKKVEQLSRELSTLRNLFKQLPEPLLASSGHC
Transcription factor E2F1 (Homo sapiens), sequence (Q01094 whole entry, looked up): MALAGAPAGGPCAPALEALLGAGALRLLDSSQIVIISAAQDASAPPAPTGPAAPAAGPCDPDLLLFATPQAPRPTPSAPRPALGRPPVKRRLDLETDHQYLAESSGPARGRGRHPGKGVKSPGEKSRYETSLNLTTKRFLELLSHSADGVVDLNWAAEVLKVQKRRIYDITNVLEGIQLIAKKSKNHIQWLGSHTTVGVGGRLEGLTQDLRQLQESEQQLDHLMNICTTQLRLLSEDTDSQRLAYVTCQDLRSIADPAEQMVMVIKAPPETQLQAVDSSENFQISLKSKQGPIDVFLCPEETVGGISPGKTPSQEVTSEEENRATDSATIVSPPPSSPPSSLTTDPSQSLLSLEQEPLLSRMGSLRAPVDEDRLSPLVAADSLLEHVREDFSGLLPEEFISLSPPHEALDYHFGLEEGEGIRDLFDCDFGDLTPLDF
Aryl hydrocarbon receptor (Homo sapiens), sequence (P35869 whole entry, looked up): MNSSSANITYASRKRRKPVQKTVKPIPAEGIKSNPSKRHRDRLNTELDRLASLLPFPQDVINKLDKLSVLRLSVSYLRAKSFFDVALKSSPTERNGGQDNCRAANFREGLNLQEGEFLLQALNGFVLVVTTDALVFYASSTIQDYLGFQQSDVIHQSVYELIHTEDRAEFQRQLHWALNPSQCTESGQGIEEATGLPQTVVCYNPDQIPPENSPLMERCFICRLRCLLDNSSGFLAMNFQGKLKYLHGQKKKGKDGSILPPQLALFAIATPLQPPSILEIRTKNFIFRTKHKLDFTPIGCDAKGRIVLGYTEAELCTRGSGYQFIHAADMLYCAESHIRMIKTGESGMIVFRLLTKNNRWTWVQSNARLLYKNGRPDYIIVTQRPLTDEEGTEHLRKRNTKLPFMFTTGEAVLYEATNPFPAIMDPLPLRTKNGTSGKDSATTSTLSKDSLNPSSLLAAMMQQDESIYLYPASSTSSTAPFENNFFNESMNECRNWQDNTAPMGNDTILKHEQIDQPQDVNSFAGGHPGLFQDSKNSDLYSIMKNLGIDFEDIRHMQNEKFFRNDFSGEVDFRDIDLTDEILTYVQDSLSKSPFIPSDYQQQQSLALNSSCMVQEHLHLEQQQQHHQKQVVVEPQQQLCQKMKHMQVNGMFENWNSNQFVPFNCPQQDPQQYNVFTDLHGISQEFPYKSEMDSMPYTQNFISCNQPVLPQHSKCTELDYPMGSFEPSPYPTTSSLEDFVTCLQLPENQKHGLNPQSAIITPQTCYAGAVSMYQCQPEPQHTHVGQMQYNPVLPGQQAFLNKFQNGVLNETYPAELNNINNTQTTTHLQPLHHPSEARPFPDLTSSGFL

Turning to `O=C(O)CCC(F)(F)C(F)(F)C(F)(F)C(F)(F)C(F)(F)C(F)(F)F`, the compound was classed as inactive in test [1], in test [2], in [3], in test [5], in test [6] and in [7]. The compound was classed as inactive in test [9]. The values for the AC50 in test [4] and in test [8] were 100 µM (active) and 51 µM (active), respectively.

As to `CC(C)CCOCCC(C)C`, the outcome in test [1], in test [2], in test [3], in [4], in [5] and in test [6] was inactive. For the same compound, the compound was classed as inactive in test [7], in test [8] and in test [9].

In the case of `C=CC(=O)OCCN(CC)CC`, the AC50 – broadly, the concentration giving half of the maximal activity seen – is 26.9 µM (active) in [1]; 44.2 µM (active) in test [2]; 63.2 µM (active) in test [3]; 26.6 µM (active) in test [4]; 65.6 µM (active) in test [5]; 178 µM (active) in test [6]. Further, the compound was classed as inactive in test [7], in [8] and in test [9].

`O=C(Nc1ccc(Cl)c(Cl)c1)c1cc(Cl)cc(Cl)c1O`: the outcome in test [1], in test [2], in test [3], in test [6] and in [9] was inactive. Further, the AC50 is 28.6 µM (active) in test [4], 0.0441 µM (active) in test [5], 0.695 µM (active) in [7] and 1.37 µM (active) in [8].

Turning to `O=C(O)C(F)(F)OC(F)(F)C(F)(F)OC(F)(F)C(F)(F)OC(F)(F)C(F)(F)C(F)(F)C(F)(F)F`, the AC50 in [1] is 37.7 µM (active) and 27.1 µM (active); in test [4], 16.6 µM (active) and 21.7 µM (active). Moreover, the result in test [2], in test [3], in [5], in test [6], in [8] and in test [9] was inactive.

Take `Oc1c(Cl)cc(Cl)cc1Sc1cc(Cl)cc(Cl)c1O`: the outcome in [1], in [2], in [3], in [4], in test [5] and in test [6] was inactive. For the same compound, the compound was classed as inactive in test [8] and in [9]. Further, in test [7], the AC50 is 1.9 µM (active).

In the case of `O=C(O)CN(CCCN(CC(=O)O)CC(=O)O)CC(=O)O`, the outcome in test [1], in [2], in test [3], in [5], in [6] and in test [8] was inactive. Further, the compound was called inactive in test [9]. The AC50 in test [4] was 6.63 µM (active).

`CCCCCc1ccc(O)cc1`: the compound was called inactive in test [1], in [2], in test [6], in test [7], in [8] and in test [9]. The concentration at half-maximal activity (AC50) is 33.4 µM (active) in test [3], 33 µM (active) in test [4] and 15 µM (active) in test [5].

Turning to `NS(=O)(=O)O`, the outcome in [1], in test [2], in test [3], in [4], in test [5] and in [6] was inactive. The compound was called inactive in test [10] and in [9].

With `FC(F)(F)N1C(F)(F)C(F)(F)OC(F)(F)C1(F)F`, the call in test [1], in [2], in [3], in test [4], in test [5] and in test [6] was inactive. Moreover, the compound was called inactive in test [7], in test [8] and in [9].

As to `C=CC(C)(CCC=C(C)C)OC(C)=O` (stereo not given), the outcome in test [1], in [2], in [3], in [4], in [5] and in test [6] was inactive. The compound was called inactive in [7], in [8] and in test [9].

Consider `Cc1ccccc1OCC(=O)O`, for which the call in test [1], in [2], in test [3], in test [4], in test [5] and in test [6] was inactive. For the same compound, the compound was classed as inactive in [7], in [8] and in test [9].

As to `Cc1ccc(N=Nc2c(O)ccc3ccccc23)c(C)c1`, the call in test [1], in test [2], in test [3], in test [4], in [7] and in test [8] was inactive. Moreover, the compound was classed as inactive in test [9]. Further, the AC50 in test [5] was 0.36 µM (active); in test [6], 5.87 µM (active).

In the case of `CCC(=O)O`, the call in [1], in test [2], in test [3], in test [4], in test [5] and in [6] was inactive. The compound was classed as inactive in test [8] and in test [9].

Regarding `CC1CNCC(C)O1` (stereo not given), the call in test [1], in [2], in [3], in [4], in [5] and in [6] was inactive. Moreover, the result in test [10], in test [8] and in test [9] was inactive.

In the case of `CCCCCCCCCCCCCCCCCC[N+](C)(C)Cc1ccccc1`, the compound was classed as inactive in test [1], in [3], in [6] and in [8]. Besides, the AC50 in test [2] is 75.8 µM (active); in test [4] it was 12.8 µM (active); in test [5], 12.3 µM (active); in [7], 4.38 µM (active); in test [9], 12.8 µM (active).
